This assay deals with VDR:RXRa (NR concentration 270 nM, RXRa partner concentration 90 nM). Kind of assay: PBM binding z-score (relative to random genomic background probes); higher = stronger binding; sequences stand for … in GC…GCGATTGACAGCGTAGAATGAAGG
On the procedure: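 Protein-binding microarray (Agilent 4x180K custom design, double-stranded 60-nt probes: 5' GC cap, 34-nt variable region, 24-nt constant primer region; full probe sequence given). Purified or IVT nuclear receptor:RXRα heterodimers (3:1 NR:RXRα, mostly 270:90 nM) or homodimers were incubated for 1 h in PBS with 2% milk and no ligand, then detected with Alexa488 antibodies. Fluorescence from o1-orientation probes (~5 replicates averaged) was converted to z-scores against 500 random hg19 background probes. Variable regions are seed direct-repeat (DR0–DR5) sites, all their single-nucleotide variants and half-site ablations.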
As to GCAGACAGGTTAAACGCAGGTAACTCAGGGTGGC, the PBM binding z-score is 0.135.
The result for TCTTGTAGATGAAAGGTTAAGAAAGCCGAAGCCT reads 1.06; that for TGAATGAGGTTAAAGATCTGGGAACGTGGCGTCG, 1.31.
The value for CCTTACGTGTCACTCCAGGTTATAGCATCGGAGT was 1.33; that for CCTGCTAGGTCAATGTTCAGCTAAAGCAGCTCGC was 1.05; that for CCTCGGAGGACAGAAGGTCAGAACTGTCCGCTTT was 0.995.
The value for TGATATAGGTAAACAGGTGAAAGTCCGTAAGTTA was 0.405; that for ATGTCTAGGTAAAGATAGTTCAGTGAATGCAAAT was 0.565.
In turn, GGAACGAGGGCATTCGAGTTGATAGCGTGGCGAT came in with a PBM binding z-score of 3.59.
On to TATTGTAGATCAACAGGAGGTTAAGAAAGATCGA, for which the PBM binding z-score is 0.587.
GCGACTGGAGCAAAGCAGGTTACCATAAGGTTGG: the PBM binding z-score is -0.418.
The sequence CCGACCGGGGCAGAAAGGTTACCATACCATCCGG came in with a PBM binding z-score of 1.5.
As for ACTATTAGTTGACTTGGGGCAACCGATACGACGC, the PBM binding z-score is 0.274.
The value for CCTACTGGGCCATCAGGTCATTGACATCAACGTT was 1.64.
Sequence TCTTGTAGATCAGCAGGTTAAGGAAGCTGGCCAA yielded a PBM binding z-score of 0.37.
On to CGTCCAAGGTCAAGGGTCAGTGAAGAGATGACGG, for which the PBM binding z-score stood at 5.63.
The value for TCATATAGGTAAAGGTGAAAGGCGAACGATATGA was 1.14.
ACTCACGGGTCAACGAGGTTATAGCACGCGTATA registered a PBM binding z-score of 7.63.
The result for ATTTCTAGGTAAAGTTCAGTGAAAGATCGATAGA reads 2.11.
In turn, TATACAGGGTCAAAGGCTAGAGTACGAATGTCGA returned a PBM binding z-score of 4.8.
Take ATCGCTAGGTAACAAGTTCAGTGAAAGAGAGGAC: the PBM binding z-score is 1.42.
The result for TCATATAGGTAAACGCTAGGTGAAAGTCCGATCT reads 1.03; that for TCATATAGGTAAATGCTAAGTGAAAGTCCGATCT, 0.987.
In the case of TCTAGTTGGTCAAAAGTCACACACTCGAAATGCG, the PBM binding z-score is 1.21.
Consider CCTACAGGGCCACGAAAGGTCATTGATTCAGTGA, for which the PBM binding z-score stood at 4.61.
The result for TCTCGGAGGACACCAAGGTCAGAGCTTTCCAGAG reads 3.36; that for CCTTACGGGGCACTCCAGGTTATAGCATCGGAGT, 0.0326.
The value for CCTTACGGGTCAAGGTTTTAGCACGGGTGGTACG was 2.82; that for AGAACGAGGGCAACGAGTTGATAGCACGGGTGGC was 5.16; that for ATCGCAAGGTCGACGAGGTGAGTATACACCGTTT was 4.11.
The value for ACTAGGAGGCCAAGGGTCACTCAAGATTAGTCCG was 2.98; that for AAAATGAGGTTATTAAGATCAGGGAATTGCGGTC was 2.47.
TTACCAAGGTGAGCTGAGCTCGTTGATCCAACTC had a PBM binding z-score of -0.427.
Take ATCTCTAGGTAAAAGTTCAGTCAATCCCGAGGAT: the PBM binding z-score is 1.45.
Consider CCTCGGAGCACAGAAGGTCAGAGCTGTCCGCTTT, for which the PBM binding z-score stood at 1.33.
ATGTCTAGGTAAAGTTCAGTGAAAGATCGATAGA had a PBM binding z-score of 1.8.
Sequence TCTATTAGTTGATTAGGGCAGCCGAAACAGCGGA had a PBM binding z-score of 0.607.
Sequence CAAACTAGGTCACGAAAGTTCAAAGTCGAATGAC showed a PBM binding z-score of 7.01.
The value for TCTTGGAGGACACGAAGGTCAGAGCTTTCCAGAG was 2.35; that for CCTCGGAGGACAGAAGATCAGAGCTGTCCGCTTT was -0.618.

The values above are taken from the supplement of paper PMC6555819.
